Assay results published in PubChem BioAssay (NCATS).
Calls of active or inactive are those of the source. Calls follow the shape of the dose curve; as a rule, active = well fitted cell-killing curve with a large enough effect; inconclusive = small, poorly fitted or top-dose-only effect; inactive = flat fitted curve, though single readings scatter.

experiment: Cell Viability - LYMP1-003 - Assay at 24 hr (AID 963); conditions: LYMP1-003 lymphoblastoid cell viability; series mostly up to 92.2 µM
Excerpt: NIH Chemical Genomics Center [NCGC]
NIH Molecular Libraries Screening Centers Network [MLSCN]
National Institutes of Environmental Health Sciences [NIEHS]
National Toxicology Program [NTP]
We have developed a 1536-well cell-based assay for quantitative high throughput screening (qHTS) against a number of cell lines to determine in vitro cytotoxicity of small molecules. This particular assay uses a human lymphoblastoid cell line (LYMP1-003) purchased from Coriell Institute for Medical Research.
NCGC Assay Protocol Summary:
The CellTiter-Glo luminescent cell viability assay (Promega) is a homogeneous method to measure the number of viable cells in culture. The end point readout of this assay is based on quantitation of intracellular ATP, an indicator of metabolic activity, using the luciferase reaction. Luciferase catalyzes the oxidation of beetle Luciferin to oxyluciferin and light in the presence of ATP. The luminescent signal is proportional to amount of ATP present.
Using the CellTiter-Glo luminescent cell viability assay, the amount of cellular ATP was measured in the lymphoblastoid cell line with complete culture medium following compound treatment for 24 hours. The assay was performed in opaque white Kalypsys 1536-well plates. In the screen, tetraoctylammonium bromide was used as positive control. Library compounds were measured for their ability to cause acute toxicity in the cell line, as reflected by a decrease in intracellular ATP levels, in a concentration-dependent manner. […] AC50 values were determined from concentration-response data modeled with the standard Hill equation.
qHTS protocol for CellTiter Glo lymphoblastoid cellular assay
[Step] [Parameter] [Value] [Description]
1. Reagent; 5 uL; 2500 lymphoblastoid cells/well
2. Time; 5 hr; 37 C incubation
4. Controls; 23 nL; Tetraoctylammonium bromide 6.4pM to 92 uM
5. Time; 24 hr; 37 C incubation
6. Reagent; 5 uL; CellTiter Glo reagent
7. Time; 30 min; Room Temperature
8. Detection; Luminescence; Viewlux plate reader
Keywords: cell viability, cytotoxicity, lymphoblastoid cell line, luminescence, NTPHTS, NTPHTS_NCGC, NIEHS, DSSTox, MLSMR, MLSCN, NIH Roadmap, qHTS, NCGC

Compound | outcome
CC(=O)[O-].CC(=O)[O-].CC(=O)[O-].[Cr+3] | inactive
C=C(C)CCl | inactive
CCCCCc1cc(O)cc(O)c1 | inactive
C=CC#N | inactive
Nc1c(Br)cc([N+](=O)[O-])cc1[N+](=O)[O-] | inactive
Oc1cccc(Cl)c1Cl | inactive
CCOP(=S)(OCC)Oc1nc(Cl)c(Cl)cc1Cl | inactive
O=[N+]([O-])c1ccccc1-c1ccccc1 | inactive
OCCOCCO | inactive
ClC(Cl)Br | inactive
O=[N+]([O-])c1ccc(Cl)cc1 | inactive
CCCCCCCCCCCCCl | inactive
Cl/C=C/Cl | inactive
Oc1c(Cl)cccc1Cl | inactive
CCCCNC(=O)n1c(NC(=O)OC)nc2ccccc21 | inactive
c1ccc(Nc2ccc(Nc3ccccc3)cc2)cc1 | inactive
Cc1ccc(N)c(C)c1 | inactive
CN=C=O | inactive
CC(C)Br | inactive
c1ccc(C2CO2)cc1 (stereo not given) | inactive

Compound | outcome
Clc1cc(Cl)c(Cl)c(Cl)c1 | inactive
CCC(Cl)[N+](=O)[O-] (stereo not given) | inactive
C=CC(=O)OCCN(C)C | inactive
C=CC(=O)OC | inactive
O=C(Cl)c1ccccc1F | inactive
Oc1ccc(Cl)c(Cl)c1Cl | inactive
Cc1ccc(N)cc1N | inactive
CC(C)(C)C(O)(CCc1ccc(Cl)cc1)Cn1cncn1 (stereo not given) | inactive
COC(=O)Nc1nc2ccccc2[nH]1 | inactive
CCCCCCCCCCCOC(=O)c1ccccc1C(=O)OCCCCCCCCCCC | inactive
Nc1cccc(Cl)c1 | inactive
ClC(Br)Br | inactive
O=[N+]([O-])c1cccc(O)c1 | inactive
Clc1cccc(Cl)c1Cl | inactive
ClC(Cl)C(Cl)Cl | inactive
Cc1cc(Cl)ccc1O | inactive
C=CC(=O)OCC(C)C | inactive
Nc1ccc(Cc2ccc(N)cc2)cc1 | inactive
CC(C)(C)OOC(=O)c1ccccc1 | inactive
C=CC(=O)OCCO | inactive
